# Assay results reported in the supplement of paper PMC10981050.
# Where “and” joins values, the source holds several entries; their conditions need not be identical. Equal values may be shown once. Where a name gives a salt, the structure may show the parent alone.
# What was measured:
# Experiment in all cases: cell viability relative to vehicle control; higher = less cytotoxic
# Details in all cases: 10 µM
# K562 = test system: K562
# Summary of the method: (§1)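 CRISPR-edited mutant clones and isogenic wild-type clones from four leukaemia lines were screened against Selleck bioactive, kinase and epigenetic probe libraries, with identity-inconsistent compounds excluded. Each compound was acoustically dispensed at a single 10 µM dose into 384-well plates holding 2000 cells in 50 µL medium per well. After 48 h the supernatant was removed and CellTiter-Glo luminescence was read. Viability was expressed as percent of the on-plate vehicle control and analysed in Genedata Screener.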
# MARIMO = test system: MARIMO
# Summary of the method: as §1
# MOLM14 = test system: MOLM14
# Summary of the method: as §1
# OCI-AML2 = test system: OCI-AML2
# Summary of the method: as §1
smiles,measurement,setting,value
COc1c(-c2ccc3cc(NS(C)(=O)=O)ccc3c2)cc(-n2ccc(=O)[nH]c2=O)cc1C(C)(C)C [S5402 Dasabuvir(ABT-333).cdx],cell viability,K562; SRSF2 genotype: SRSF2 P95H/wt,84% and 86.8%
same,cell viability,K562; SRSF2 genotype: SRSF2 wt/wt,80.6%
same,cell viability,MARIMO; SRSF2 genotype: SRSF2 P95H/wt,82%
same,cell viability,MARIMO; SRSF2 genotype: SRSF2 wt/wt,89.6%
same,cell viability,MOLM14; SRSF2 genotype: SRSF2 P95H/wt,88.3%
same,cell viability,MOLM14; SRSF2 genotype: SRSF2 wt/wt,97.3%
same,cell viability,OCI-AML2; SRSF2 genotype: P95H/wt,90.5%
same,cell viability,OCI-AML2; SRSF2 genotype: wt/wt,90.5%
C[C@@H]1C/C=C/C=C/C=C/C=C/[C@H](O[C@@H]2O[C@H](C)[C@@H](O)[C@H](N)[C@@H]2O)C[C@@H]2O[C@](O)(C[C@@H](O)C[C@H]3O[C@@H]3/C=C/C(=O)O1)C[C@H](O)[C@H]2C(=O)O [Natamycin],cell viability,K562; SRSF2 genotype: SRSF2 P95H/wt,102% and 105%
same,cell viability,K562; SRSF2 genotype: SRSF2 wt/wt,102%
same,cell viability,MARIMO; SRSF2 genotype: SRSF2 P95H/wt,100%
same,cell viability,MARIMO; SRSF2 genotype: SRSF2 wt/wt,105%
same,cell viability,MOLM14; SRSF2 genotype: SRSF2 P95H/wt,98.5%
same,cell viability,MOLM14; SRSF2 genotype: SRSF2 wt/wt,104%
same,cell viability,OCI-AML2; SRSF2 genotype: P95H/wt,101%
same,cell viability,OCI-AML2; SRSF2 genotype: wt/wt,110%
COc1ccc2cccc(CCNC(C)=O)c2c1 [Agomelatine],cell viability,K562; SRSF2 genotype: SRSF2 P95H/wt,110% and 101%
same,cell viability,K562; SRSF2 genotype: SRSF2 wt/wt,104%
same,cell viability,MARIMO; SRSF2 genotype: SRSF2 P95H/wt,97.7%
same,cell viability,MARIMO; SRSF2 genotype: SRSF2 wt/wt,106%
same,cell viability,MOLM14; SRSF2 genotype: SRSF2 P95H/wt,104%
same,cell viability,MOLM14; SRSF2 genotype: SRSF2 wt/wt,102%
same,cell viability,OCI-AML2; SRSF2 genotype: P95H/wt,101%
same,cell viability,OCI-AML2; SRSF2 genotype: wt/wt,101%
C=C1C[C@@]23CC[C@H]4[C@@](C)(CCC[C@@]4(C)C(=O)O)[C@@H]2CC[C@@H]1C3 [Kaurenoic acid],cell viability,K562; SRSF2 genotype: SRSF2 P95H/wt,105% and 103%
same,cell viability,K562; SRSF2 genotype: SRSF2 wt/wt,107%
same,cell viability,MARIMO; SRSF2 genotype: SRSF2 P95H/wt,105%
same,cell viability,MARIMO; SRSF2 genotype: SRSF2 wt/wt,101%
same,cell viability,MOLM14; SRSF2 genotype: SRSF2 P95H/wt,112%
same,cell viability,MOLM14; SRSF2 genotype: SRSF2 wt/wt,103%
same,cell viability,OCI-AML2; SRSF2 genotype: P95H/wt,104%
same,cell viability,OCI-AML2; SRSF2 genotype: wt/wt,106%
COCCOc1cnc2ccn([C@H](C)c3nnc4c(F)cc(-c5cnn(C)c5)cn34)c(=O)c2c1,cell viability,K562; SRSF2 genotype: SRSF2 P95H/wt,86.5% and 87.1%
same,cell viability,K562; SRSF2 genotype: SRSF2 wt/wt,85.7%
same,cell viability,MARIMO; SRSF2 genotype: SRSF2 P95H/wt,86.8%
same,cell viability,MARIMO; SRSF2 genotype: SRSF2 wt/wt,94.3%
same,cell viability,MOLM14; SRSF2 genotype: SRSF2 P95H/wt,96.7%
same,cell viability,MOLM14; SRSF2 genotype: SRSF2 wt/wt,93.5%
same,cell viability,OCI-AML2; SRSF2 genotype: P95H/wt,82%
same,cell viability,OCI-AML2; SRSF2 genotype: wt/wt,85.9%
O=C1CCC(N2C(=O)c3ccccc3C2=O)C(=O)N1 (stereo not drawn) [Thalidomide],cell viability,K562; SRSF2 genotype: SRSF2 P95H/wt,92.1% and 86.8%
same,cell viability,K562; SRSF2 genotype: SRSF2 wt/wt,84.5%
same,cell viability,MARIMO; SRSF2 genotype: SRSF2 P95H/wt,83.2%
same,cell viability,MARIMO; SRSF2 genotype: SRSF2 wt/wt,86.4%
same,cell viability,MOLM14; SRSF2 genotype: SRSF2 P95H/wt,87.5%
same,cell viability,MOLM14; SRSF2 genotype: SRSF2 wt/wt,86.7%
same,cell viability,OCI-AML2; SRSF2 genotype: P95H/wt,93.8%
same,cell viability,OCI-AML2; SRSF2 genotype: wt/wt,91.4%
O=C(NCc1cccc(O)c1)Nc1nc(-c2ccncc2)cs1,cell viability,K562; SRSF2 genotype: SRSF2 P95H/wt,92% and 95.8%
same,cell viability,K562; SRSF2 genotype: SRSF2 wt/wt,106%
same,cell viability,MARIMO; SRSF2 genotype: SRSF2 P95H/wt,65.6%
same,cell viability,MARIMO; SRSF2 genotype: SRSF2 wt/wt,85.8%
same,cell viability,MOLM14; SRSF2 genotype: SRSF2 P95H/wt,25.3%
same,cell viability,MOLM14; SRSF2 genotype: SRSF2 wt/wt,60.8%
same,cell viability,OCI-AML2; SRSF2 genotype: P95H/wt,18.8%
same,cell viability,OCI-AML2; SRSF2 genotype: wt/wt,27.6%
CCCC1O[C@@H]2C[C@H]3[C@@H]4CCC5=CC(=O)C=C[C@]5(C)[C@H]4[C@@H](O)C[C@]3(C)[C@]2(C(=O)CO)O1 (stereo partly drawn) [Budesonide],cell viability,K562; SRSF2 genotype: SRSF2 P95H/wt,85.5% and 95.1%
same,cell viability,K562; SRSF2 genotype: SRSF2 wt/wt,83.7%
same,cell viability,MARIMO; SRSF2 genotype: SRSF2 P95H/wt,97.6%
same,cell viability,MARIMO; SRSF2 genotype: SRSF2 wt/wt,103%
same,cell viability,MOLM14; SRSF2 genotype: SRSF2 P95H/wt,86.1%
same,cell viability,MOLM14; SRSF2 genotype: SRSF2 wt/wt,84%
same,cell viability,OCI-AML2; SRSF2 genotype: P95H/wt,70.5%
same,cell viability,OCI-AML2; SRSF2 genotype: wt/wt,87.6%
CCN(CC)CC(O)CNc1ccc(NCC2CO2)c2c1C(=O)c1ccccc1C2=O (stereo not drawn),cell viability,K562; SRSF2 genotype: SRSF2 P95H/wt,1.64% and 0.64%
same,cell viability,K562; SRSF2 genotype: SRSF2 wt/wt,3.62%
same,cell viability,MARIMO; SRSF2 genotype: SRSF2 P95H/wt,1.76%
same,cell viability,MARIMO; SRSF2 genotype: SRSF2 wt/wt,2.11%
same,cell viability,MOLM14; SRSF2 genotype: SRSF2 P95H/wt,2.26%
same,cell viability,MOLM14; SRSF2 genotype: SRSF2 wt/wt,0.31%
same,cell viability,OCI-AML2; SRSF2 genotype: P95H/wt,0.66%
same,cell viability,OCI-AML2; SRSF2 genotype: wt/wt,0.95%
CC(C)n1nc(-c2cc3cc(O)ccc3[nH]2)c2c(N)ncnc21 [Torkinib (PP242)],cell viability,K562; SRSF2 genotype: SRSF2 P95H/wt,21.2% and 25.5%
same,cell viability,K562; SRSF2 genotype: SRSF2 wt/wt,21.9%
same,cell viability,MARIMO; SRSF2 genotype: SRSF2 P95H/wt,23.1%
same,cell viability,MARIMO; SRSF2 genotype: SRSF2 wt/wt,23%
same,cell viability,MOLM14; SRSF2 genotype: SRSF2 P95H/wt,12.8%
same,cell viability,MOLM14; SRSF2 genotype: SRSF2 wt/wt,9.03%
same,cell viability,OCI-AML2; SRSF2 genotype: P95H/wt,9.37%
same,cell viability,OCI-AML2; SRSF2 genotype: wt/wt,15.1%
CN(Cc1ccc(C(C)(C)C)cc1)Cc1cccc2ccccc12 [Butenafine HCl],cell viability,K562; SRSF2 genotype: SRSF2 P95H/wt,97% and 102%
same,cell viability,K562; SRSF2 genotype: SRSF2 wt/wt,91.6%
same,cell viability,MARIMO; SRSF2 genotype: SRSF2 P95H/wt,84.1%
same,cell viability,MARIMO; SRSF2 genotype: SRSF2 wt/wt,105%
same,cell viability,MOLM14; SRSF2 genotype: SRSF2 P95H/wt,93.4%
same,cell viability,MOLM14; SRSF2 genotype: SRSF2 wt/wt,98%
same,cell viability,OCI-AML2; SRSF2 genotype: P95H/wt,85.5%
same,cell viability,OCI-AML2; SRSF2 genotype: wt/wt,101%
